SMILES strings stand for the structures. Out of some 93,000 compounds screened, about 160 (0.17%) were called active.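 The calls were made as follows: active = cell count reduction exceeding the screen mean by over 5 SD, scaled to untreated wells per plate (cut at about 78% in these data); inactive = the rest.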 Only a selection was taken, and actives are over-represented in it overall.

The assay in a line: HUVEC nuclei count loss under TNFa – imaging, Hoechst nuclei count, cytotoxicity control for VCAM1 expression modulator project, primary screen (AID 848).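 Also: cells counted after 24 h of TNF alpha exposure following the 1 h pretreatment.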 The conditions noted are these: HUVEC TNFalpha-stimulated, at 2 µM, stronger effect = higher value.
Consider `CC(C)(CCl)C(=O)Nc1ccc(Sc2ccc(F)cc2)cc1`, for which the cell count reduction was -6.3% (inactive).

As to `CSc1cc(C)n(-c2ccccc2C)c(=S)c1C(C)=O`, the cell count reduction was -11.4% (inactive).

For the compound `C=CCNc1cnn(-c2ccc(C)cc2)c(=O)c1Cl`, the cell count reduction is -7.9% (inactive).

As to `CCC(C)n1c(-c2cc(OC)c(OC)c(OC)c2)nc2nc3ccccc3nc21` (stereo not given), the cell count reduction was 5.6% (inactive).

Take `Cc1ccc(CNC(=O)CCNC(=O)Cn2ccc3ccccc3c2=O)cc1`: the cell count reduction is -15.5% (inactive).

For `C=CCn1c(-c2ccc(Cl)cc2)ccc(C#N)c1=O`, the cell count reduction is 4.1% (inactive).

Take `O=C(CCl)NNc1cccc(Cl)n1`: the cell count reduction is -9% (inactive).

`Cc1nnc(NC(=O)CSc2nc(C3CCCCC3)nc3ccccc23)s1`: the cell count reduction is -7.9% (inactive).

Turning to `O=C(Cc1ccc2c(c1)CCCC2)Nc1ccccc1Cl`, the cell count reduction was 7.2% (inactive).

As for `CCCCOC(=O)Cn1c(=O)n(CC(=O)OCCCC)c2cc(C)ccc21`, the cell count reduction was -29.5% (inactive).

Turning to `CN1/C(=c2/s/c(=C3/C(=O)N(c4ccccc4)NC3=Nc3ccccc3)n(C)c2=O)C(C)(C)c2ccccc21`, the cell count reduction was 3.8% (inactive).

Consider `O=C(c1ccccc1)C(Cn1cncn1)C(Sc1ccccc1)c1ccccc1` (stereo not given), for which the cell count reduction was -17.7% (inactive).

Turning to `CCOC(=O)/C(=C\c1ccc([N+](=O)[O-])cc1)C(=O)c1cc(C(C)=O)c(Nc2ccccc2)s1`, the cell count reduction is 5.8% (inactive).

Regarding `CCOc1cccc(SCc2noc(C(=O)NC(C)C)c2C(=O)O)c1`, the cell count reduction was -41.1% (inactive).

Regarding `CCC(=O)NCCc1nc2ccccc2n1CC`, the cell count reduction was 14.3% (inactive).

As for `CC(C)(C)c1ccc(OC2=CS(=O)(=O)c3ccccc32)cc1`, the cell count reduction is -12% (inactive).

As for `CN(C)/C=C/C(=O)c1ccccc1F`, the cell count reduction is -9% (inactive).

Regarding `O=C(CCCN1C(=O)c2ccccc2C1=O)Oc1ccc(Cl)cc1`, the cell count reduction was -17.1% (inactive).

Consider `Cc1ccc(NC(=O)CN2CCc3ccccc3C2)cc1`, for which the cell count reduction is -11.7% (inactive).

On to `COc1ccc(Oc2coc3cc(OC(=O)c4cncc(Br)c4)ccc3c2=O)cc1`, for which the cell count reduction is 7% (inactive).

The values are drawn from PubChem BioAssay AID848 (Columbia University Molecular Screening Center, 2007).
